# An excerpt weighted towards active compounds, which were near 3.1% of everything screened.
# Statin myotox sup = suppression of simvastatin myotoxicity; C2C12 myotubes + simvastatin, ATP luminescence, 48 h; scaled: DMSO 0, geranylgeraniol control 100; rescue of ATP level, % at 7.49 µM; 0.78% of 330,000 active;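 active = mean ATP rescue above about 67%, or every replicate alone reaching that limit, limit read from the data, passing the limit was not always enough; inconclusive = no clear call, values can overlap the other calls; inactive = mean under the limit and some replicate under it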;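 note: myotubes were challenged with 10 µM simvastatin during compound exposure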
# Rtt109 Vps75 = inhibitors of Candida albicans Rtt109/Vps75 histone acetyltransferase; Q5AAJ8; purified Rtt109/Vps75, ThioGlo CoA-SH fluorescence, 4 h; inhibition, % at 34.9 µM; 0.16% of 330,000 active; AID 540336;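 active = inhibition of at least 50% in every replicate; inconclusive = best replicate reaches 50% inhibition but some replicates fall short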
# Target sequence (Q5AAJ8 whole entry, looked up): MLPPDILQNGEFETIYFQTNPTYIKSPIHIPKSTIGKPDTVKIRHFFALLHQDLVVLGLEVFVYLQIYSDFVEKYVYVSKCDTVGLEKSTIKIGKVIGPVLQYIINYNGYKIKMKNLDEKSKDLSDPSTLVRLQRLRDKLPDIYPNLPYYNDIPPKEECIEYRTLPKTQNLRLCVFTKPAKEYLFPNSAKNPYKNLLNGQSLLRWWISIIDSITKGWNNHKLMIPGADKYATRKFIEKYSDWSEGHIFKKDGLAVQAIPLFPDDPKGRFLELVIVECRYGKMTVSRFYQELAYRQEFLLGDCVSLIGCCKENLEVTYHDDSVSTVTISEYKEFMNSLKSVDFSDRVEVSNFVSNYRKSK
# MITF TRPM1 HTS = increases MITF-driven TRPM1 promoter luciferase signal; SK-MEL-5 TRPM1-promoter luciferase, 24 h; % of positive control, neutral wells = 0; activation, % at 12.5 µM; 0.75% of 300,000 active; AID 588334;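 active = mean activation of at least 80% with every replicate also reaching 80%; inconclusive = mean reaches 80% but some replicate falls short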;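 note: 0% = neutral control wells and 100% = parthenolide positive control wells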
# esBAF inh = blocks esBAF chromatin remodeling in mouse ES cells. Bmi1-luciferase knock-in reporter, 24 h; 100% = twice the neutral-well signal. reporter increase, % at 12.5 µM. 2% of 350,000 active. AID 602393; in the data active = activation above about 40%; inconclusive = no clear call, values can overlap the other calls;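 note: 0% = median of the plate's neutral control wells and 100% = double that signal; a rise in the Bmi1 reporter signal indicates esBAF inhibition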
# Wnt act = activators of Wnt/beta-catenin signaling | Wnt/beta-catenin reporter cell assay, activator, plate reader | 1.2% of 300,000 active | activation, % at 9.35 µM; in the data active = activation above about 30%, passing the limit was not always enough; inconclusive = no clear call, values can overlap the other calls;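 note: 0% = neutral control wells and 100% = positive control wells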
# * hit, by the source's call; u = inconclusive; x = no result shown.
SMILES,Statin myotox sup,Rtt109 Vps75,MITF TRPM1 HTS,esBAF inh,Wnt act
CCCC(=O)Nc1ccc2c(c1)C(=O)N(C)[C@@H]1CC[C@H](CC(=O)NCc3ccccc3Cl)O[C@@H]1CO2,-22.7,x,x,-3.6,x
Cc1cc(C(=O)CN2C(=O)NC3(CCCCC3)C2=O)c(C)n1Cc1ccco1,x,9.1,u,x,73.3*
COC(=O)[C@@H]1[C@@H](CO)[C@@H]2Cn3c(ccc(-c4cccc(F)c4)c3=O)[C@@H]2N1S(C)(=O)=O,-8.0,x,x,-2.3,x
C[C@@H](NC(=O)[C@@H]1[C@@H](CO)[C@@H]2Cn3c(cccc3=O)[C@@H]2N1CC1CC1)c1ccccc1,0.3,x,x,-7.3,x
C[C@@H]1CN([C@H](C)CO)C(=O)c2cc(N(C)C)ccc2O[C@@H](C)CCCCO[C@@H]1CN(C)C(=O)c1ccncc1,21.2,x,x,9.6,x
COc1ccc(NC(=O)Nc2ccc3c(c2)C(=O)N([C@@H](C)CO)C[C@@H](C)[C@@H](CN(C)CC2CCCCC2)OCCCC[C@H](C)O3)cc1,89.4*,x,x,-3.4,x
CCOC(=O)C(C)n1nc(/C=C/c2ccccc2)ccc1=O (stereo not given),117.9*,-36.2,26.7,12.9,0.2
O=C1/C(=C/c2cccnc2)Sc2ccccc21,93.0*,-2.6,-6.3,6.4,x
O=C(OCc1c(-c2ccccc2)ncc2ccccc12)N1CCOCC1,-0.2,0.1,101.5*,56.7*,37.3*
c1ccn2c(c1)nc1c2nc2ccccn21,167.9*,3.1,37.7,u,12.7
CC1CCN(C(=O)CNC(=O)c2cccc(OC(F)F)c2)CC1,-14.7,-5.5,-2.6,2.1,0.5
O=C(C[C@@H]1CC[C@H]2[C@@H](COC[C@H](O)CN2Cc2cccc(C(F)(F)F)c2)O1)NCCc1ccccc1,1.3,x,x,-0.7,x
C[C@H]1CN([C@@H](C)CO)S(=O)(=O)c2ccc(C#CC3CC3)cc2O[C@H]1CN(C)CC1CCOCC1,7.6,x,x,-5.3,x
COc1ccc(NC(=O)Nc2ccc3c(c2)CC(=O)N([C@H](C)CO)C[C@H](C)[C@@H](CN(C)CC2CC2)O3)cc1,8.8,x,x,-4.8,x
C[C@H]1CN([C@@H](C)CO)C(=O)c2cccc(NC(=O)c3ccc(-c4nccs4)cc3)c2O[C@H]1CN(C)S(=O)(=O)c1ccc(Cl)cc1,-54.0,x,x,-9.9,x
C[C@H](O)C#Cc1ccc2c(c1)O[C@@H](CN(C)C(=O)Cc1ccccn1)[C@H](C)CN([C@@H](C)CO)S2(=O)=O,x,x,x,4.2,x
CC(C)NC(=O)Nc1ccc2c(c1)C(=O)N([C@H](C)CO)C[C@@H](C)[C@H](CN(C)S(=O)(=O)c1cccs1)OCCCC[C@H](C)O2,x,x,x,-1.5,x
Cc1noc(C)c1S(=O)(=O)Nc1ccc2c(c1)CC(=O)N([C@H](C)CO)C[C@@H](C)[C@@H](CN(C)Cc1ccc(C(F)(F)F)cc1)O2,82.6*,x,x,3.1,x
CCc1ccc(CN(C)C(=O)c2cc(COc3ccc(OC)cc3Cl)on2)nc1,7.7,-4.3,57.2,45.8*,16.3
COCC(=O)Nc1ccc2c(c1)[C@H]1C[C@H](CC(=O)NCCN3CCCCC3)O[C@@H](CO)[C@H]1O2,4.0,x,x,5.1,x
CN1C(=O)c2cc(NC(=O)NC3CCCC3)ccc2OC[C@H]2O[C@H](CC(=O)NCC3CC3)CC[C@H]21,-28.1,x,x,-2.4,x
CN(C)c1cccc(NC(=O)c2cccc3c(-c4ccc(F)c(F)c4)coc23)c1,-6.3,x,x,41.4*,1.9
Cc1ccccc1NC(=O)C(=O)Nc1ccccc1C,3.8,-3.2,42.6,45.3*,27.5
Cc1ccccc1OCC(=O)NC1=NCCS1,0.0,-21.9,x,44.5*,x
CN1C(=O)C2(N=c3ccccc3=N2)c2ccccc21,2.0,-8.0,-29.0,41.1*,1.2
SMILES,Statin myotox sup,Rtt109 Vps75,MITF TRPM1 HTS,esBAF inh,Wnt act
CSc1cccc(NC(=O)c2sc3nc4n(c(=O)c3c2C)CCC4)c1,-20.2,8.8,u,53.7*,17.9
Clc1ccc(-c2nc(-c3ccncc3)no2)c(Cl)c1,x,0.7,x,x,60.0*
Cc1ccccc1NC(=O)CSC(N)=O,-5.5,u,-9.0,2.5,-2.3
COc1ccc(NC(=O)N(C)C[C@H]2OCCCC[C@H](C)Oc3ccc(NC(=O)c4ccccc4)cc3C(=O)N([C@@H](C)CO)C[C@@H]2C)cc1,x,x,x,-0.8,x
CN(C)c1ccc(-c2nn3c(-c4ccccc4Cl)nnc3s2)cc1,x,x,x,-19.6,x
CO[C@@H]1CN(C)C(=O)c2cc(NC(=O)C3CC3)ccc2OC[C@H](C)N(CCC(F)(F)F)C[C@H]1C,5.7,x,x,4.2,x
CCOC(=O)CNC(=O)c1sc(NC(=O)c2ccccc2F)nc1C,-25.3,-9.5,44.6,57.3*,17.3
COc1ccc(S(=O)(=O)Nc2ccccc2C(=O)OC2CCCN(C)C2)cc1OC (stereo not given),81.8*,12.1,3.7,-11.3,x
Cc1ccc(C(=O)Nc2nc3ccc(S(C)(=O)=O)cc3s2)o1,-25.5,-9.1,x,36.0,53.3*

# Screening results as filed in PubChem BioAssay.
